Experimental data taken from PubChem BioAssay AID1578 (Sanford-Burnham Center for Chemical Genomics, 2009).
Hit rate of the full screen: of about 290,000 compounds, about 3,000 (1%) were called active. The list comes from a sample in which actives are over-represented; it also holds similar structures and randomly drawn compounds. A number with no mark means an inactive call. Rule as the data show it: active = inhibition mostly above about 36% (no sharp cut-off); inactive = mostly below about 34%.

assay: inhibition of NOD1-driven NF-kB reporter – cell-based, luminescence, uHTS, primary screen (AID 1578); conditions: NOD1-driven NF-kB luciferase reporter cells, at 4 µM, active compounds read high;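 also: HEK-293T reporter cells stimulated with the NOD1 agonist gamma-tri-DAP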

| Compound | inhibition |
| --- | --- |
| Cc1c(CCC(=O)NCCCCCC(=O)O)c(=O)oc2cc3occ(-c4ccccc4)c3cc12 | 34.3% (active) |
| CC1CCc2nc(NC(=O)C3CC3)sc2C1 (stereo not drawn) | -43.5% |
| Cc1nc(NCc2ccco2)c2c3c(sc2n1)CCC3 | -54.6% |
| COCCN=c1scc(-c2ccc3c(c2)NC(=O)CO3)n1/N=C(\C)c1ccc(O)cc1 | -6.7% |
| COc1ccc(/C=C(\NC(=O)c2ccc(Cl)cc2)C(=O)NCCCn2ccnc2)cc1OC | 18.2% |
| O=C(O)c1ccc(N/N=C/c2ccc(C(F)(F)F)cc2)cc1 | 17.4% |
| CCOC(=O)C1=C(C)N=C2c3ccccc3C(=O)C2C1c1ccc(Cl)cc1 (stereo not drawn) | 16.6% |
| C[C@@H](CN=[N+]=[N-])CN1CC[C@H](C(C)(C)C)CCC1=O | -15.8% |
| O=C(Nc1ccc(F)cc1)Nc1nnc(-c2ccncc2)s1 | -10.7% |
| CCOc1ccc(/C=C2\SC(=S)NC2=O)cc1OC | -40.1% |
| CC(=O)Nc1ccc(NC(=O)c2ccc(CN3CCc4ccccc4C3)cc2)cc1 | 21.2% |
| Cc1ccc(-c2cc(C)nc3ncnn23)cc1 | -4.1% |
| CCCCNC(=O)CCC(=O)Nc1ccc2nc(N3CCCCC3)cc(C)c2c1 | -15.4% |
| CC(NC(=O)OC1CCCCC1)N1C(=O)C2C3C=CC(C3)C2C1=O (stereo not drawn) | -1.3% |
| Cc1cc(S(=O)(=O)Nc2ccc3c(c2)n(C)c(=O)n3C)ccc1F | 0.4% |
| Cc1ccc(-n2c3c(c(=O)[nH]c2=O)C(NS(=O)(=O)c2ccc(Cl)cc2)(C(F)(F)F)C(=O)N3)cc1 (stereo not drawn) | -31.8% |
| CC1=CC(C)(C)Nc2ccc(OC(=O)c3ccco3)cc21 | 98.8% (active) |
| CCOc1cc(/C=C2/COc3ccccc3C2=O)ccc1OCC(=O)N(C)C | 36.8% |
| Cc1cc(C(=O)Nc2ccccn2)cs1 | -53.4% |
| CC1(O)CC(c2ccc(Cl)cc2)=NN1C(=O)c1ccc([N+](=O)[O-])cc1 (stereo not drawn) | 92.3% (active) |
| O=C(NCc1cn2ccccc2n1)c1ccco1 | 54% (active) |

| Compound | inhibition |
| --- | --- |
| CC(=O)Nc1nonc1NC(=O)CSc1ccccn1 | 2.6% |
| C(=N\Nc1ccccn1)/c1ccc2c(c1)OCCO2 | -30.1% |
| CCOc1ccc2c(c1)C(C)=CC(C)(C)N2S(=O)(=O)c1ccc(C)cc1 | -31.4% |
| O=C(Nc1ccc(F)cc1)c1nc[nH]c1C(=O)O | -6.5% |
| CN(C)c1ccc(C2CC(=O)C=C(Nc3ccccc3N)C2)cc1 (stereo not drawn) | -11.3% |
| Cc1ccc(O)c(C(=O)c2cc(C#N)c(=O)n(Cc3ccccc3)c2)c1 | -10.3% |
| Cc1nn(Cc2cccc(C(=O)Nn3cc([N+](=O)[O-])cn3)c2)c(C)c1[N+](=O)[O-] | 0.9% |
| CC1CC(NC(=O)c2cnc3n(c2=O)CCS3)CC(C)(C)C1 (stereo not drawn) | -9% |
| COc1cc(OC)cc(C(=O)OC/C(O)=C(\C#N)c2nc3ccccc3[nH]2)c1 | -0.4% |
| COC(=O)c1c(NC(C)=O)sc(C(=O)N2CCOCC2)c1C | -4.7% |
| CC(=O)c1ccc(-n2nncc2C(C)(C)C)cc1 | 60.5% |
| Cc1nc2ccc(Cl)cn2c1C(=O)NN | -35.5% |
| COc1cc(NC(=O)CN(c2ccc(C)cc2)S(=O)(=O)c2c(C)noc2C)cc(OC)c1 | -34.4% |
| COc1ccc(/C=N/NC(=O)CSc2ccccc2)cc1OC | -7.9% |
| Oc1cccc(/C=N\Nc2nncc(-c3ccccc3)n2)c1 | -8.4% |
| N#C/C(=C\c1ccc(OCc2ccccc2)cc1)C(=O)Nc1nc2c(s1)CCN(Cc1ccccc1)C2 | -24.8% |
| CC(C)Nc1ncnc2ccc(Br)cc12 | 87.6% (active) |
| COCCNC(=O)C(c1ccc(C)o1)N(C(=O)C(=O)NC1CCCCC1)c1ccc(F)cc1 (stereo not drawn) | -37.3% |
| Cc1cc(C)n(C(=O)CCCCCCCC(=O)n2nc(C)cc2C)n1 | -26.9% |
| O=C(NC1=NCCS1)C1COc2ccccc2O1 (stereo not drawn) | 82.7% (active) |
| CC(=O)Nc1ccc(NC(=O)Cc2ccc(-c3ccccc3)cc2)cc1 | -16.2% |

| Compound | inhibition |
| --- | --- |
| O=C(Nc1ccccc1-c1nnc(SCc2ccc(Cl)cc2)o1)c1ccccc1 | 5.6% |
| O=c1[nH]c(/C(Cl)=C/c2cc(Cl)ccc2O)nc2cc(Cl)ccc12 | 81.7% (active) |
| CN1C2CCC1/C(=C\c1ccc(F)cc1)C(=O)/C2=C/c1ccc(F)cc1 | 77.7% (active) |
| CCOC(=O)c1c(O)c(O)c(C(=O)OCC)n1-c1ccccc1 | -8.7% |
| Cc1cc(C(=O)CSc2n[nH]c(-c3ccccc3F)n2)c(C)n1Cc1cccs1 | 29.2% |
| CN1C=CC=C/C1=C1\SC(=S)N(N)C1=O | -40.2% |
| Cc1cccc(-c2nnc(SCC(=O)NC3CC3)n2C)c1 | -27.5% |
| C=C1/C(=C\C=C2/CCC[C@]3(C)[C@@H]([C@H](C)CCCC(C)(C)O)CC[C@@H]23)C[C@@H](O)C[C@@H]1O | 65.6% (active) |
| CN1CCc2c(sc(NC(=O)C3COc4ccccc4O3)c2C(N)=O)C1 (stereo not drawn) | -27.9% |
| CN(C)c1ccc(/C=C/c2nc3ccccc3s2)cc1 | -3.1% |
| O=C(Cc1sc(-c2ccccc2Cl)nc1-c1ccccc1)Nc1ccccc1 | -49.4% |
| CCN1C(=O)C(CC(=O)Nc2ccc(OC)cc2)N(CCCN2CCN(c3ccc(F)cc3)CC2)C1=S (stereo not drawn) | -47.7% |
| COCCn1nnnc1C(c1ccccn1)N1CCN(c2cc(Cl)ccc2C)CC1 (stereo not drawn) | -10.8% |
| Cc1n[nH]c(C)c1CCNCc1ccc(OCC(O)CN2CCCCC2)cc1 (stereo not drawn) | -21.7% |
| Cc1ccsc1/C=N/Nc1cccc(C(=O)O)c1 | 84% (active) |
| Cc1c(NC(=O)c2ccc(N(Cc3ccccc3)S(C)(=O)=O)cc2)c(=O)n(-c2ccccc2)n1C | -26.8% |
| CC(=O)Nc1cc(-c2ccc(Cl)cc2)nn1-c1ccccc1 | -11.7% |
| Oc1ccc(N=Nc2ccc3c(c2)OCCO3)c(O)c1 | -2.2% |
| CN1C(=O)/C(=C\c2ccccc2)Sc2ccc(C(=O)N3CCN(c4ccccn4)CC3)cc21 | 46.8% |
| C/C(=N/NC(=O)c1ccncc1)c1ccc(NC(=O)c2ccccc2)cc1 | -8.8% |
| Cc1[nH]n(-c2ccccc2)c(=O)c1C=Nc1cccc2cccnc12 | 45.4% |
